Reference: PubChem BioAssay
The source made the active and inactive calls. Unless noted, no rule for the calls is given here.

Columns and labels:
[1] = compounds altering circadian rhythm period length – cell-based, LOPAC library, luminescence reporter (AID 2774); settings: circadian reporter cells, at 7 µM, actives lie on both sides;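 also: values are relative to mean of DMSO wells on each plate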
[2] = test system: Hepatitis C virus NS3 helicase; assay: blockers of NS3h binding to ssDNA – biochemical, fluorescence polarization, LOPAC1280 library, primary screen (AID 687035; in the data active = inhibition above about 37%); settings: Purified HCV NS3 helicase, Cy5-dT15 ssDNA binding fluorescence polarization; stronger effect = higher value; concentration not given here
[3] = compounds altering Cy5-DNA-NS3h complex signal – biochemical, LOPAC1280, artefact control for HCV NS3 helicase inhibitor project (AID 687037); settings: Cy5-DNA-NS3h complex fluorescence interference counterscreen
[4] = viability loss with induced miR-34 in A549 – imaging, A549 dox-inducible miR-34, nuclei and caspase counts, primary screen (AID 1347080;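 active = compounds whose cell count with miR-34 switched on is under 0.7 times the count with it off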); settings: A549 miR-34 inducible, Hoechst nuclei count, 48 h
[5] = blockers of cellular phospholipid synthesis – cell-based, LOPAC library, screen 4, primary screen (AID 1347384); settings: animal cells, phospholipid biosynthesis inhibition screen; at 10 µM
[6] = galactose survival enhancers in mitochondrial complex I cybrids – cell-based, galactose medium, ATP luminescence, primary screen (AID 1645843;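 active = z-score of at least 1.8 in each of two replicates, scored against plate mean and spread of sample wells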;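 also: positive z means more ATP and so rescue of galactose-driven cybrid death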); settings: complex I mutant cybrid cells, 72 h, stronger effect = higher value
[7] = stronger effect = lower value, cell number ratio, induced over uninduced
[8] = measured here: relative caspase fold change +Dox/-Dox
[9] = measured here: total cells with miR-34 induction, stronger effect = lower value
[10] = measured here: total cells without miR-34 induction

Row | SMILES | period change [1] | inhibition [2] | fluorescence ratio (interference) [3] | fold change [4, 7] | fold change [4, 8] | cell count [4, 9] | cell count [4, 10] | outcome [5] | z-score [6]
1 | CCCn1c(=O)c2[nH]c(-c3ccc(S(=O)(=O)O)cc3)nc2n(CCC)c1=O | -0.005 h (inactive) | 0% (inactive) | 1 (inactive) | 0.978 (inactive) | 2.81 | 10100 | 10400 | inactive | 0.43 (inactive)
2 | COc1ccc(NC(=O)/C=C/c2ccc(Cl)cc2)cc1 | -0.055 h (inactive) | -2% (inactive) | 1 (inactive) | 1.13 (inactive) | 0.89 | 7420 | 6550 | inactive | 0.42 (inactive)
3 | COc1cc2c(CCNC(C)=O)c[nH]c2cc1O | -0.175 h (inactive) | -2% (inactive) | 1 (inactive) | 0.921 (inactive) | 1.6 | 10100 | 11000 | inactive | -0.44 (inactive)
4 | O=c1[nH]c2cc(Cl)ccc2c(O)c1-c1ccc(Oc2ccccc2)cc1 | -0.015 h (inactive) | -2% (inactive) | 1 (inactive) | 1.06 (inactive) | 0.974 | 10400 | 9850 | inactive | 0.965 (inactive)
5 | CCNC(=O)[C@H]1O[C@@H](n2cnc3c(N)nc(NCCc4ccc(CCC(=O)O)cc4)nc32)C(O)[C@H]1O (stereo partly drawn) | 0.1 h (inactive) | 0% (inactive) | 1 (inactive) | 0.963 (inactive) | 1.23 | 9660 | 10000 | inactive | 0.485 (inactive)
6 | N[C@@H](Cc1cnc[nH]1)C(=O)O | 0.03 h (inactive) | 0% (inactive) | 1.1 (inactive) | 0.99 (inactive) | 1.08 | 9970 | 10100 | inactive | 0.865 (inactive)
7 | CN1CCc2cc(NC(=O)Nc3cccnc3)ccc21 | 0.02 h (inactive) | -2% (inactive) | 1 (inactive) | 1.02 (inactive) | 2.86 | 10800 | 10700 | inactive | 1.34 (inactive)
8 | COC1=C(OC)C(=O)c2ccccc2C1=O | -0.205 h (inactive) | -1% (inactive) | 1 (inactive) | 1.45 (inactive) | 1.7 | 1290 | 890 | inactive | -1.04 (inactive)
9 | C#CC(N)CCC(=O)O (stereo not drawn) | 0 h (inactive) | -1% (inactive) | 1 (inactive) | 1.04 (inactive) | 2.03 | 10600 | 10100 | inactive | -0.17 (inactive)
10 | O=C(O)CCCC[C@@H]1CCSS1 | 0.11 h (inactive) | 0% (inactive) | 1 (inactive) | 0.958 (inactive) | 0.931 | 9120 | 9520 | inactive | 0.53 (inactive)
11 | O=C(O)/C(=C/c1c(C(=O)O)[nH]c2cc(Cl)cc(Cl)c12)c1ccccc1 | 0.21 h (inactive) | 0% (inactive) | 1 (inactive) | 1.07 (inactive) | 0.725 | 9940 | 9320 | inactive | 1.03 (inactive)
12 | N=C(N)c1ccccc1 | -0.055 h (inactive) | -2% (inactive) | 1 (inactive) | 1.03 (inactive) | 1.99 | 10800 | 10500 | inactive | 0.605 (inactive)
13 | O=C(O)CCC(C(=O)O)N1C(=O)c2ccccc2C1=O (stereo not drawn) | -0.075 h (inactive) | -4% (inactive) | 1 (inactive) | 1.05 (inactive) | 0.915 | 10300 | 9760 | inactive | 0.255 (inactive)
14 | O=C(O)CC1CCCc2ccccc2C1O (stereo not drawn) | 0.085 h (inactive) | -4% (inactive) | 1 (inactive) | 1.02 (inactive) | 1.73 | 10700 | 10500 | inactive | 0.315 (inactive)
15 | Nc1c(S(=O)(=O)O)cc(Nc2ccc(Nc3nc(Cl)nc(Nc4ccc(S(=O)(=O)O)cc4)n3)c(S(=O)(=O)O)c2)c2c1C(=O)c1ccccc1C2=O | 0.105 h (inactive) | 86% (active) | 0.7 (active) | 1.07 (inactive) | 0.889 | 9580 | 8990 | inactive | 4.81 (active)
16 | CC(C)C[C@H](NC(=O)[C@H](O)[C@H](N)Cc1ccccc1)C(=O)O | -0.01 h (inactive) | -2% (inactive) | 1 (inactive) | 1.02 (inactive) | 0.988 | 10100 | 9920 | inactive | 0.245 (inactive)
17 | C=CCn1c(=O)c2c(nc(-c3ccc(S(=O)(=O)O)cc3)n2C)n(C)c1=O | -0.155 h (inactive) | -3% (inactive) | 1 (inactive) | 1.02 (inactive) | 2.49 | 10300 | 10100 | inactive | 0.335 (inactive)
18 | CNc1ncnc2c1ncn2[C@@H]1O[C@H](CO)[C@H](O)C1O (stereo partly drawn) | -0.015 h (inactive) | -2% (inactive) | 1 (inactive) | 1.08 (inactive) | 1.05 | 10300 | 9460 | inactive | 0.765 (inactive)
19 | C[C@H](O)C(=O)C1=Nc2c(nc(N)[nH]c2=O)NC1 | 0.19 h (inactive) | -3% (inactive) | 0.9 (inactive) | 0.965 (inactive) | 1.64 | 10200 | 10500 | inactive | 0.4 (inactive)

Row | SMILES | period change [1] | inhibition [2] | fluorescence ratio (interference) [3] | fold change [4, 7] | fold change [4, 8] | cell count [4, 9] | cell count [4, 10] | outcome [5] | z-score [6]
20 | CC1(C)CCC=[N+]1[O-] | -0.065 h (inactive) | -2% (inactive) | 1 (inactive) | 0.955 (inactive) | 0.876 | 9650 | 10100 | inactive | 0.285 (inactive)
21 | COc1cc(C(O)C(=O)O)ccc1O (stereo not drawn) | 0.03 h (inactive) | -2% (inactive) | 1 (inactive) | 0.986 (inactive) | 1.43 | 10600 | 10700 | inactive | -0.02 (inactive)
22 | OC[C@H]1O[C@@H](n2cnc3cncnc32)[C@H](O)[C@@H]1O | 0.1 h (inactive) | -4% (inactive) | 1 (inactive) | 1.03 (inactive) | 1.29 | 10800 | 10600 | inactive | -0.28 (inactive)
23 | OCC1O[C@H](O)C(Cl)C(O)C1O (stereo partly drawn) | 0.3 h (inactive) | -1% (inactive) | 1 (inactive) | 0.973 (inactive) | 1.54 | 9780 | 10100 | inactive | -0.395 (inactive)
24 | C=CC1(C)CC(=O)C2(O)C(C)(O1)C(OC(C)=O)C(O)C1C(C)(C)CCC(O)C12C (stereo not drawn) | 0.345 h (inactive) | 0% (inactive) | 1.1 (inactive) | 0.994 (inactive) | 1.26 | 9840 | 9900 | inactive | -0.035 (inactive)
25 | N.N.O=C(O)C1(C(=O)O)CCC1.[Pt+2] | 0.07 h (inactive) | -3% (inactive) | 1 (inactive) | 1.04 (inactive) | 1.42 | 6330 | 6070 | inactive | -0.53 (inactive)
26 | Oc1ccccc1O | -0.735 h (inactive) | -1% (inactive) | 1 (inactive) | 1.03 (inactive) | 1.8 | 7780 | 7580 | inactive | -1.42 (inactive)
27 | Cn1c(=O)c2[nH]c(-c3ccc(S(=O)(=O)O)cc3)nc2n(C)c1=O | -0.005 h (inactive) | 0% (inactive) | 1 (inactive) | 1.01 (inactive) | 2.24 | 10100 | 10000 | inactive | -0.23 (inactive)
28 | CCCC(=O)NCCc1c2n(c3ccc(OC)cc13)CCCc1ccccc1-2 | 0.06 h (inactive) | 0% (inactive) | 1 (inactive) | 1.08 (inactive) | 0.293 | 8600 | 7960 | inactive | -0.27 (inactive)
29 | NCCS(=O)O | 0.035 h (inactive) | -3% (inactive) | 1 (inactive) | 1 (inactive) | 0.978 | 10600 | 10500 | inactive | 0.415 (inactive)
30 | [Li+] | -0.09 h (inactive) | -1% (inactive) | 1 (inactive) | 0.887 (inactive) | 0.586 | 9680 | 10900 | inactive | -0.05 (inactive)
31 | C#CCn1c(=O)c2c(ncn2C)n(C)c1=O | -0.07 h (inactive) | -1% (inactive) | 1 (inactive) | 0.971 (inactive) | 0.997 | 10100 | 10400 | inactive | 0.15 (inactive)
32 | O=c1[nH]c(=O)c2nc3ccccc3nc2[nH]1 | -0.07 h (inactive) | -1% (inactive) | 1 (inactive) | 1.04 (inactive) | 1.29 | 8690 | 8380 | inactive | 0.695 (inactive)
33 | COc1ccccc1CNCCCCCCNCCCCCCCCNCCCCCCNCc1ccccc1OC | 0.295 h (inactive) | 11% (inactive) | 1 (inactive) | 1.1 (inactive) | 0.839 | 8650 | 7890 | inactive | -1.19 (inactive)
34 | NC1(C(=O)O)CCCCC1 | -0.115 h (inactive) | -2% (inactive) | 1 (inactive) | 0.983 (inactive) | 2.37 | 10700 | 10900 | inactive | 0.63 (inactive)
35 | NO | -0.195 h (inactive) | 1% (inactive) | 1 (inactive) | 1.15 (inactive) | 1.06 | 10000 | 8720 | inactive | 0.49 (inactive)
36 | O[Si](CCCN1CCCCC1)(c1ccc(F)cc1)C1CCCCC1 (stereo not drawn) | -0.3 h (inactive) | -2% (inactive) | 1 (inactive) | 0.937 (inactive) | 1.64 | 8140 | 8690 | inactive | -0.95 (inactive)
37 | N[C@H](CO)C(=O)O | -0.02 h (inactive) | -3% (inactive) | 1 (inactive) | 0.97 (inactive) | 2.63 | 10300 | 10600 | inactive | 0.31 (inactive)
